This passage reports outcome and AC50 results from PubChem BioAssay (EPA / NIEHS).

Structures are written as SMILES. Calls of active or inactive are those of the source. Rule for the calls: active = hit-call score of the fitted dose curve at least 0.9, where 1 is the maximum; inactive = score below 0.9.

A word on the AC50: it is the concentration giving half of the maximal activity seen.

Read-out in the experiment: TIMP metallopeptidase inhibitor 1 (TIMP1), TIMP1 (gene 7076)
Put plainly: BSK_hDFCGF_TIMP1: BioMAP Diversity Plus: hDFCGF Assay for TIMP metallopeptidase inhibitor 1 (TIMP1) Biomarker Activity (AID 2283062). The conditions noted are these: primary human foreskin fibroblasts; actives raise or lower the signal. The protocol: BSK_hDFCGF is a cell-based, multiplexed-readout assay that uses foreskin fibroblast, a human skin primary cell, with measurements taken at 24 hours after chemical dosing in a 96-well plate.BSK_hDFCGF_TIMP1 is an assay component measured in the BSK_hDFCGF assay. It measures TIMP-1 antibody related to regulation of gene expression using ELISA technology.Data from the assay component BSK_hDFCGF_TIMP1 was analyzed into 1 assay endpoint. This assay endpoint, BSK_hDFCGF_TIMP1, was analyzed with bidirectional fitting relative to DMSO as the negative control and baseline of activity. Using a type of binding reporter, gain or loss-of-signal activity can be used to understand changes in the signaling as they relate to the gene TIMP1. Furthermore, this assay endpoint can be referred to as a primary readout, because this assay has produced multiple assay endpoints where this one serves a signaling function. To generalize the intended target to other relatable targets, this assay endpoint is annotated to the protease inhibitor intended target family, where the subfamily is metalloproteinase inhibitor.
The levels of cell surface (or secreted, indicated by the prefix "s") biomarker endpoints were measured by ELISA. Overt cytotoxicity to cells in confluent adherent cultures (all systems other than the BT system) was assessed by measuring total protein levels using sulforhodamine B (SRB) staining in parallel cultures at the time of biomarker measurements, indicated as SRB endpoints. For proliferation assays for adherent cell types, individual cell types are cultured at sub-confluence and relative cell numbers quantified by SRB staining at time points optimized for each system (48 h: 3C and CASM3C systems; 72 h: BT and HDF3CGF systems; 96 h: SAg system). SRB was performed by staining cells with 0.1% SRB after fixation with 10% TCA and reading wells at 560 nm.Viability and proliferation of PBMC (T cells) was quantified by Alamar Blue reduction for the SAg and BT systems. For PBMC viability (referred to as PBMC Cytotoxicity within the assay endpoint names), cells were plated (75,000/well in a 96-well plate) and then chemical samples added for 1 h before addition of activators, SEB and TSST-1 (20 ng/mL final concentration each). Cells were incubated for 90 h. Then, Alamar Blue (20 uL/well) (Invitrogen, Cat DAL1100) was added for 6 h, and the plates were read with a fluorescence microplate reader at 546/580 nm (excitation/emission). For PBMC proliferation, cells were plated and activated as above but incubated for only 16 h prior to addition of Alamar Blue. Plates were read after 6 h.
Take `CC(C)c1nnc2ccc(-c3ocnc3-c3cc(F)ccc3F)cn12`: the outcome was inactive.

As to `NC(=O)N(O)[C@@H]1COc2cc(OCc3ccccc3)ccc21`, the outcome was inactive. As for `C=CCc1cc(S(=O)(=O)c2ccc(O)c(CC=C)c2)ccc1O`, the AC50 was 26.4 µM (active). For the compound `OCCC(F)(F)C(F)(F)C(F)(F)C(F)(F)F`, the outcome was inactive. With `CCCCCCCCN(C)C`, the result was inactive. `NC(N)=O`: the result was inactive. As to `CCN(CC)C(=S)SSC(=S)N(CC)CC`, the AC50 was 2.03 µM (active). For `CCCOc1ccc(S(=O)(=O)N2CCN(CC)CC2)cc1-c1nc2c(CC)n(Cc3ccccn3)nc2c(=O)[nH]1`, the result was inactive. As for `COS(C)(=O)=O`, the outcome was inactive. With `NCC(F)(F)C(F)(F)C(F)(F)C(F)(F)F`, the result was inactive. Still for that read-out and setting: then `CC(=O)c1ccccc1`, with “inactive”. As to `Cc1nccn1-c1ccc(Sc2cccc(C3(C(N)=O)CCOCC3)c2)cc1`, the AC50 was 2.1 µM (active). Turning to `O=S(=O)(O)CCC(F)(F)C(F)(F)C(F)(F)C(F)(F)C(F)(F)C(F)(F)F`, the result was inactive. `OC[C@H]1O[C@@H]2O[C@H]3[C@H](O)[C@@H](O)[C@@H](O[C@H]4[C@H](O)[C@@H](O)[C@@H](O[C@H]5[C@H](O)[C@@H](O)[C@@H](O[C@H]6[C@H](O)[C@@H](O)[C@@H](O[C@H]7[C@H](O)[C@@H](O)[C@@H](O[C@H]1[C@H](O)[C@H]2O)O[C@@H]7CO)O[C@@H]6CO)O[C@@H]5CO)O[C@@H]4CO)O[C@@H]3CO`: the outcome was inactive. Take `CCCCCCCCCCCCCCO`: the outcome was inactive. For the compound `O=c1[nH]cnc2c1ncn2[C@H]1CC[C@@H](CO)O1`, the result was inactive. Turning to `O=C1CN(N=Cc2ccc([N+](=O)[O-])o2)C(=O)N1`, the result was inactive. Turning to `CCOc1ccc2[nH]cc(C(=O)NCc3ccccc3)c(=O)c2n1`, the result was inactive. Still for that read-out and setting: then `Cc1cccc(O)c1C`, with “inactive”; and `NC(=O)N1c2ccccc2C=Cc2ccccc21`, with “inactive”. For `S=P(N1CC1)(N1CC1)N1CC1`, the result was inactive. On the same count and under the same terms, then `Cc1ncc([C@@H](CCCCCCc2ccc3c(n2)NCCC3)CC(=O)O)cn1`, with “inactive”.

On to `CCCCCCCCCCCCCCCCOS(=O)(=O)O`, for which the AC50 is 18.2 µM (active). `O=C(O)c1ccc2c(c1)nc(C(=O)NC1CCN(C3CC3)CC1)n2Cc1cc(-c2ccc(Cl)s2)on1`: the outcome was inactive. For the compound `CCc1ccc(O)c(C(C)(C)C)c1`, the AC50 is 31.1 µM (active). In the case of `OC(Cn1cncn1)(Cn1cncn1)c1ccc(F)cc1F`, the outcome was inactive. As to `CC(C)CCCCCCOC(=O)C1CCCCC1C(=O)OCCCCCCC(C)C` (stereo not given), the result was inactive. Regarding `Cn1cc[nH]c1=S`, the outcome was inactive.

As for `C[C@@H](Oc1ccc(CNC(=O)c2cccnc2Oc2ccc3c(c2)OCO3)c(F)c1)C(=O)O`, the outcome was inactive.

Regarding `Cn1c(=O)c2[nH]cnc2n(C)c1=O`, the result was inactive. Regarding `FC(F)=C(F)C(F)(F)C(F)(F)C(F)(F)C(F)(F)C(F)(F)C(F)(F)F`, the result was inactive. In the case of `CCCCCCOC(=O)CC(CC(=O)OCCCCCC)(OC(=O)CCC)C(=O)OCCCCCC`, the result was inactive.

Consider `CCc1cccc(CC)c1N`, for which the result was inactive. As for `COCc1nnc(-c2ccc[n+]([O-])c2)n1-c1c(Cl)c(Cl)cc2[nH]c(=O)c(=O)[nH]c12`, the outcome was inactive. For `c1ccc2ncccc2c1`, the result was inactive.

With `CCCCOC(=O)c1ccccc1`, the result was inactive. On to `CC[C@H](C)C(=O)O[C@H]1C[C@H](O)C=C2C=C[C@H](C)[C@H](CC[C@@H](O)C[C@@H](O)CC(=O)O)[C@H]21`, for which the outcome was inactive. In the case of `OCCOCCOCCO`, the outcome was inactive.

Take `NC(=O)NN=Cc1ccc([N+](=O)[O-])o1`: the result was inactive.

On to `O=C(O)[C@H](O)[C@@H](O)C(=O)O`, for which the result was inactive.
